According to PubChem BioAssay (NCATS):
Results filed as inconclusive are left out. Calls of active or inactive are those of the source. Calls follow the shape of the dose curve; as a rule, active = well fitted curve in the direction sought with a large enough effect; inconclusive = small, poorly fitted or top-dose-only effect, or another doubt; inactive = no such curve, though single readings can be large; an effect the other way counts as inactive or inconclusive.

Assays:
[1] = qHTS of pediatric cancer cell lines to identify multiple opportunities for drug repurposing: Primary screen for DAOY cells (AID 1347090); also: series mostly up to about 46 µM; nearly all actives have a fitted effect of over 55% in size
Procedure, shortened: (§1)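 Viability measured as metabolically active cells via CellTiter-Glo luminescence following 48 hours of compound exposure, 11-point dilutions in confirmatory testing. 500-1,000 cells/well plated 5 hours before dosing; controls were DMSO and 2.3 µM bortezomib.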

[2] = qHTS of pediatric cancer cell lines to identify multiple opportunities for drug repurposing: Primary screen for SK-N-MC cells (AID 1347093); also: potency is read from the fitted curve at half-maximal effect
Procedure, shortened: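 Metabolically active cells were quantified by ATP-dependent luminescence (CellTiter-Glo, 15 min at room temperature) following 48 h treatment. Cells had been plated at 500-1,000 per well and settled for 5 h beforehand.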

[3] = qHTS of pediatric cancer cell lines to identify multiple opportunities for drug repurposing: Primary screen for BT-37 cells (AID 1347094); also: potency is read from the fitted curve at half-maximal effect
Procedure, shortened: (§2)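 ATP-based luminescence (CellTiter-Glo) quantifies viability after a 48-hour exposure. Compounds are dosed across 8 or 11 final concentrations; DMSO and 2.3 µM bortezomib serve as controls.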

[4] = qHTS of pediatric cancer cell lines to identify multiple opportunities for drug repurposing: Primary screen for NB-EBc1 cells (AID 1347095)
Procedure, shortened: as §2

[5] = qHTS of pediatric cancer cell lines to identify multiple opportunities for drug repurposing: Primary screen for U-2 OS cells (AID 1347096); also: nearly all actives have a fitted effect of over 50% in size
Procedure, shortened: (§3)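 Viability after 48 h compound treatment at 37C, 500-1,000 cells/well, read as ATP luminescence with CellTiter-Glo. Primary screens used 11-point (MIPE, 0.78 nM-46 µM) or 8-point (NPC, 0.59 nM-46 µM) final concentrations; follow-up screens used 11-point dilutions.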

[6] = qHTS of pediatric cancer cell lines to identify multiple opportunities for drug repurposing: Primary screen for Saos-2 cells (AID 1347097); also: nearly all actives have a fitted effect of over 40% in size; also: potency is read from the fitted curve at half-maximal effect
Procedure, shortened: as §2

[7] = qHTS of pediatric cancer cell lines to identify multiple opportunities for drug repurposing: Primary screen for SK-N-SH cells (AID 1347098);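 also: DMSO served as neutral control and bortezomib at 2.3 µM as positive control; nearly all actives have a fitted effect of over 65% in size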
Procedure, shortened: (§4)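 Cells (500-1,000/well) rested 5 h, then received compounds for 48 h; metabolically active cells were measured by CellTiter-Glo luminescence. Final concentrations spanned up to 46 µM (MIPE, 11-point) or 0.59 nM-46 µM (NPC, 8-point) in primary screens, 11-point in follow-ups.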

[8] = qHTS of pediatric cancer cell lines to identify multiple opportunities for drug repurposing: Primary screen for Rh18 cells (AID 1347102); also: nearly all actives have a fitted effect of over 65% in size
Procedure, shortened: as §3

[9] = qHTS of pediatric cancer cell lines to identify multiple opportunities for drug repurposing: Primary screen for MG 63 (6-TG R) cells (AID 1347105); also: nearly all actives have a fitted effect of over 50% in size
Procedure, shortened: as §2

[10] = qHTS of pediatric cancer cell lines to identify multiple opportunities for drug repurposing: Primary screen for control Hh wild type fibroblast cells (AID 1347106);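 also: series mostly up to about 46 µM; a drop in luminescence marks cytotoxicity and a rise apparent proliferation; nearly all actives have a fitted effect of over 55% in size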
Procedure, shortened: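 Cells (500-1,000/well) in growth media were settled 5 h at 37 degrees C, then given compounds for 48 h. Viability was read as CellTiter-Glo luminescence. Primary runs used MIPE at 11 points (0.78 nM-46 µM) and NPC at 8 points (0.59 nM-46 µM); follow-ups used 11 points.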

[11] = qHTS of pediatric cancer cell lines to identify multiple opportunities for drug repurposing: Primary screen for Rh30 cells (AID 1347107); also: series mostly up to about 46 µM; nearly all actives have a fitted effect of over 75% in size
Procedure, shortened: as §3

[12] = qHTS of pediatric cancer cell lines to identify multiple opportunities for drug repurposing: Primary screen for Rh41 cells (AID 1347108);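 also: series mostly up to about 46 µM; luminescence drop marks cytotoxic hits; nearly all actives have a fitted effect of over 70% in size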
Procedure, shortened: as §2

[13] = qHTS of pediatric cancer cell lines to identify multiple opportunities for drug repurposing: Primary screen for NB1643 cells (AID 1347099); also: nearly all actives have a fitted effect of over 50% in size
Procedure, shortened: as §2

[14] = qHTS of pediatric cancer cell lines to identify multiple opportunities for drug repurposing: Primary screen for LAN-5 cells (AID 1347100)
Procedure, shortened: as §3

[15] = qHTS of pediatric cancer cell lines to identify multiple opportunities for drug repurposing: Primary screen for BT-12 cells (AID 1347101); also: nearly all actives have a fitted effect of over 25% in size
Procedure, shortened: as §4

[16] = qHTS of pediatric cancer cell lines to identify multiple opportunities for drug repurposing: Primary screen for OHS-50 cells (AID 1347103); also: nearly all actives have a fitted effect of over 40% in size
Procedure, shortened: as §4

[17] = qHTS of pediatric cancer cell lines to identify multiple opportunities for drug repurposing: Primary screen for RD cells (AID 1347104); also: nearly all actives have a fitted effect of over 55% in size
Procedure, shortened: as §2

[18] = target: N-terminal Xaa-Pro-Lys N-methyltransferase 1 (Homo sapiens) (UniProt Q9BV86); experiment: qHTS Assay for Inhibitors of N-terminal methyltransferase 1 (NTMT1): LOPAC validation of the NTMT1 SAHH-coupled ThioGlo3 Assay (AID 1347143); conditions: recombinant NTMT1, SAHH-coupled ThioGlo3 fluorescence;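 also: SAH from peptide methylation measured as thiol fluorescence via SAHH coupling and ThioGlo3; potency is read from the fitted curve at half-maximal effect; nearly all actives have a fitted effect of over 70% in size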
N-terminal Xaa-Pro-Lys N-methyltransferase 1 (Homo sapiens), sequence (Q9BV86 whole entry, looked up): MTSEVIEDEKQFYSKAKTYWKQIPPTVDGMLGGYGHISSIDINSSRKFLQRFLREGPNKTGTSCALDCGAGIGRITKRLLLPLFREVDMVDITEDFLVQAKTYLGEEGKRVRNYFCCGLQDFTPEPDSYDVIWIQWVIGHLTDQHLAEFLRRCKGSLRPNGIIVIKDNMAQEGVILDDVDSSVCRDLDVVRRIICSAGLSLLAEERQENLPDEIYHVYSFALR
Procedure, shortened: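 Steps: dispense 125nM NTMT1; pin-transfer test compounds at several concentrations, with 1uM RCC1-6 peptide as control; incubate 1 min; start with reagent holding 100uM SAM, 10uM SAHH, 15uM ThioGlo3; read at 0 and 30 min.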

[19] = qHTS of pediatric cancer cell lines to identify multiple opportunities for drug repurposing: Primary screen for A673 cells (AID 1347092); also: nearly all actives have a fitted effect of over 45% in size; also: potency is read from the fitted curve at half-maximal effect
Procedure, shortened: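 A673 cells (500-1,000 cells/well) were treated 48 hours at 37 degrees C with compounds at 11-point (0.78 nM to 46 µM) or 8-point (0.59 nM to 46 µM) dilutions. Viability read by CellTiter-Glo luminescence; concentration-response curves fitted.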

[20] = qHTS of pediatric cancer cell lines to identify multiple opportunities for drug repurposing: Primary screen for SJ-GBM2 cells (AID 1347091)
Procedure, shortened: as §1

Measured: Potency

CN(C)CCCSc1ccccc1NC(=O)/C=C/c1ccccc1
active: [6] 21.1 µM
inactive: [1] | [2] | [3] | [4] | [5] | [7] | [8] | [9] | [10] | [11] | [12]

Oc1ccc(/C=C/c2cc(O)cc(O)c2)cc1
inactive: [1] | [4] | [5] | [6] | [13] | [14] | [15] | [8] | [16] | [17] | [10] | [11] | [12]
active: [2] 15 µM | [3] 19.5 µM | [18] 50.1 µM

O=C1c2ccccc2C(=O)c2c1ccc(O)c2O
active: [6] 23.7 µM
inactive: [1] | [19] | [2] | [4] | [5] | [7] | [13] | [14] | [15] | [8] | [16] | [17] | [9] | [10] | [11] | [12]

O=C(OCc1ccccc1)c1ccc(O)cc1
inactive: [1] | [20] | [19] | [2] | [3] | [4] | [5] | [6] | [13] | [14] | [15] | [8] | [17] | [9] | [10] | [11] | [12]

O=C(O)CCC(=O)c1ccc(-c2ccccc2)cc1
inactive: [1] | [20] | [19] | [2] | [3] | [4] | [5] | [6] | [7] | [13] | [14] | [15] | [8] | [16] | [17] | [9] | [10] | [11] | [12]

COc1ccc2nc(NC(=O)Nc3ccccc3)sc2c1
inactive: [1] | [20] | [19] | [2] | [3] | [4] | [5] | [7] | [13] | [14] | [15] | [8] | [17] | [9] | [10] | [11] | [12]

CC(=O)Oc1cccc2c1C(=O)c1c(OC(C)=O)cc(C(=O)O)cc1C2=O
active: [19] 21.1 µM
inactive: [20] | [3] | [5] | [7] | [15] | [8] | [17] | [10] | [11] | [12]

Nc1ccc(N=Nc2ccccc2)c(N)n1
inactive: [1] | [20] | [19] | [2] | [3] | [4] | [5] | [6] | [13] | [14] | [15] | [8] | [17] | [9] | [10] | [11] | [12]
